High-throughput results: PubChem, several laboratories
NadD block: inhibitors of Staphylococcus aureus NadD; inhibition, % at 20 µM; AID 602399; purified NadD enzyme, colorimetric absorbance read-out; 360,000 compounds, 0.78% hits; in the data active = inhibition above about 26%
PREPL inh: inhibitors of human prolyl oligopeptidase-like enzyme PREPL. inhibition, % at 5.96 µM. recombinant PREPL, fluorescence polarization activity-based probe. Q4J6C6. 320,000 compounds, 0.68% hits. AID 2751; in the data active = inhibition above about 43%;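 note: 0% = enzyme with DMSO and 100% = wells lacking enzyme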
Target sequence (Q4J6C6 whole entry, looked up): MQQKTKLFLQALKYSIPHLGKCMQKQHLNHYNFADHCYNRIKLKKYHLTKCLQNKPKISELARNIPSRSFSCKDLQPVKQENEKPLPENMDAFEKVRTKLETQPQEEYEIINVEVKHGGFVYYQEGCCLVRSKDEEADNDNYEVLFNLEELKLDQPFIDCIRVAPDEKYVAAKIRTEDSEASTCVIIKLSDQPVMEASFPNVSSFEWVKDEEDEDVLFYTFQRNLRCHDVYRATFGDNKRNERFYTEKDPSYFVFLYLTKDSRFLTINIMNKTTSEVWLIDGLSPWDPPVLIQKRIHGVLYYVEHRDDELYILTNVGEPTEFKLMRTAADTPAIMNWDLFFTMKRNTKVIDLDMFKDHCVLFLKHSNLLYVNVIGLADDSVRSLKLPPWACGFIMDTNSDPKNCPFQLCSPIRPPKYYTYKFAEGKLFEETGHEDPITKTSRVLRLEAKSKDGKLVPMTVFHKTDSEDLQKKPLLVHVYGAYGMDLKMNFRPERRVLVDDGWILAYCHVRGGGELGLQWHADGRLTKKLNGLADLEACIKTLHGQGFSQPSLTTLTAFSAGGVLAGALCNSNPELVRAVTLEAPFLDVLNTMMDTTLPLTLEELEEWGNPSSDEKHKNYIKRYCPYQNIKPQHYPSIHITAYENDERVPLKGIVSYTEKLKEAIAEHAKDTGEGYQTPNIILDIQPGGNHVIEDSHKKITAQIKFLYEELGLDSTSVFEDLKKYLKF
Rpn11 inh: inhibitors of human proteasome Rpn11; O00487; human 26S proteasome, Ub4-pepOG fluorescence polarization; 20S core pre-blocked with epoxomicin; inhibition, % at 20 µM; 360,000 compounds, 0.59% hits;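 active = inhibition at 20 µM, scaled to each plate's controls, above about 33%, limit read from the data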
PP5 primary: inhibitors of human protein phosphatase 5 (PP5). P53041. purified PP5c, OMFP substrate fluorescence. inhibition, % at 6.7 µM. 320,000 compounds, 0.18% hits. AID 1987;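 active = inhibition above the campaign's mean inhibition across all tested compounds plus 3 SD, cut at about 9.5% in these data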;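 note: 0% = DMSO only and 100% = 100 µM cantharidin control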
PP1 inh: PP1-alpha (human) inhibition in PP5 counter-screen | P62136 | purified PP1alpha, OMFP fluorescence | inhibition, % at 6.7 µM | 320,000 compounds, 0.9% hits;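 active = inhibition above the mean inhibition of all tested compounds plus 3 SD, computed separately for each screening campaign, cut at about 15% in these data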
* = called active by the depositor; · = no result shown. Most compounds without a hit are left out; they make up all but 2.4% or so of the library.

SMILES	NadD block	PREPL inh	Rpn11 inh	PP5 primary	PP1 inh
Cc1ccc(-c2cc(C(=O)NNC(=O)c3csc(N4CCOCC4)n3)c3ccccc3n2)cc1	14.7	1.6	19.4	1.1	10.0
CCN(CC1CCCN(CCc2cccc(OC)c2)C1)C(=O)c1ccoc1 (centres undefined)	-3.9	2.8	-11.0	-1.1	3.4
Cc1nc(SCC(=O)CC(=O)OC(C)C)c(C#N)c(C)c1C	7.0	1.9	0.1	0.3	1.3
O=C(Nc1cccc(Cl)c1)c1cc(N=Nc2ccc([N+](=O)[O-])cc2Cl)ccc1O	50.0*	6.6	·	-5.5	-5.1
Cc1ccc(NC(=O)Cn2c(O)c(N=NC(=O)c3cc4ccccc4cc3O)c3ccccc32)cc1	46.0*	-11.2	-10.3	0.9	11.2
Cc1cc(C(=O)N/N=C/c2ccc(O)c(O)c2O)c(C)n1-c1ccccc1	33.0*	·	15.8	·	·
O=C(NC1CCCCC1)C(c1ccncc1)N(Cc1ccccc1)C(=O)c1ccc(-c2ccccc2)[nH]1 (centres undefined)	8.1	-1.4	7.7	0.5	15.6*
COc1ccc(S(=O)(=O)N(C)C[C@H]2Oc3ccc(NC(=O)Cc4ccccc4)cc3C(=O)N([C@H](C)CO)C[C@@H]2C)cc1	-1.2	11.1	2.6	·	·
Cc1ccc(CSC2=Nc3ccccc3C3=NC(CCC(=O)NCc4ccco4)C(=O)N23)cc1 (centres undefined)	19.8	30.5	-1.3	1.8	0.1
Cc1ccc(C)c(S(=O)(=O)/N=C2\C=C(NS(=O)(=O)c3ccccc3)C(=O)c3ccccc32)c1	29.1*	-6.7	-8.7	2.8	0.6
CC1(C)CC(=O)C2=C(C1)Oc1ncn(Cc3ccco3)c(=N)c1C2c1ccccc1 (centres undefined)	-0.6	-4.7	0.5	4.5	-0.2
CC(=O)N/C(=C\c1ccccc1)C(=O)OC(C)C(=O)NCc1ccccc1 (centres undefined)	0.7	1.0	-5.1	-0.3	-5.7
O=C(NCc1ccc(N2CCCC2=O)cc1)c1cc(COc2c(F)cccc2F)on1	-0.2	11.0	-11.8	3.1	-2.1
COc1cc(/C=N/NC(=O)COc2ccccc2[N+](=O)[O-])ccc1OC(=O)c1ccco1	-2.1	100.5*	2.2	1.3	2.0
COc1ccc(CNC(=O)c2ccc(NC(=O)C3=CSCCO3)cc2)cc1	-7.9	-1.9	-6.7	2.9	-1.0
CCCC(=O)N1CCC1(C)C(=O)Nc1ncc(C(=O)OC)s1 (centres undefined)	0.2	·	-3.1	·	·
CCN1CCN(CCNC(=O)CCCn2nc(C)c3c(C)n(-c4ccc(C)cc4)nc3c2=O)CC1	-0.5	22.5	-4.0	0.0	11.0
COc1ccccc1Nc1ccc(C(=O)NCc2cccs2)cn1	-0.1	8.0	2.0	4.1	3.9
Cc1ccc(CN(C(=O)Cn2nnc3ccccc32)C(C(=O)NCc2ccco2)c2cccs2)cc1 (centres undefined)	-0.2	4.5	-0.3	5.2	16.6*
COc1ccc(S(=O)(=O)N2CCOCC2)cc1NC(=O)c1cccc(-n2cccc2)c1	22.7	15.1	30.0	0.0	7.3
O=C(CSc1nc2ccccc2o1)Nc1ccc(N2CCOCC2)cc1	-6.4	43.6*	4.7	3.2	-2.1
Cc1ccc(-c2csc(/C=C3/SC(C)C(=O)N3CC(=O)Nc3ccccc3F)n2)cc1 (centres undefined)	21.6	·	8.6	·	·
N#C/C(=C/c1ccc(N2CCCC2)c([N+](=O)[O-])c1)c1nc2ccccc2[nH]1	35.8*	14.5	4.5	1.6	1.1
COc1cccc(C2CC(c3cccs3)=NN2C(=O)CSc2nc3c(cnn3-c3ccc(F)cc3)c(=O)[nH]2)c1OC (centres undefined)	38.7*	11.1	8.7	1.7	3.5
COC(=O)c1cc(S(=O)(=O)Nc2ccc(C)cn2)c[nH]1	-3.8	2.9	-3.8	-0.9	-4.2
SMILES	NadD block	PREPL inh	Rpn11 inh	PP5 primary	PP1 inh
CC(=O)NC(c1cccc(F)c1)c1nc(-c2ccc(N(C)C)cc2)cs1 (centres undefined)	3.8	·	11.2	·	·
N#C/C(=C/c1ccc(OC(=O)c2ccc(Br)s2)cc1)c1nc2ccccc2[nH]1	23.7	·	32.0	·	·
O=C(Nc1nc2ccccc2s1)c1cc(-c2ccco2)nc2ccccc12	23.3	-0.6	-3.0	0.2	-2.4
Cc1ccc(/C(=N/Nc2nc3ccccc3s2)C2=C(O)c3ccccc3C2=O)cc1	34.0*	-2.0	8.7	1.9	3.3
Cc1ccc(C(=O)C2=C(O)C(=O)N(Cc3cccnc3)C2c2ccc(Cl)c(Cl)c2)o1 (centres undefined)	14.7	-6.7	0.6	0.6	29.7*
O=C1NC[C@H](Cc2ccccc2)N(C[C@H]2CCCN2C[C@H](Cc2ccccc2)N2C[C@H](Cc3ccccc3)N(CCc3ccccc3)C(=O)C2=O)C1=O	22.6	·	13.8	·	·
Cc1ccc2nc(/C(C#N)=C\c3ccc(N4CCCCC4)c([N+](=O)[O-])c3)[nH]c2c1	39.2*	27.3	-66.9	1.4	2.8
